Test results from PubChem BioAssay (Tox21).
Inconclusive results are not listed. Active and inactive are the calls of the source. Unless noted, the call rests on the fitted dose curve.

What was measured:
[1] = Nuclear factor erythroid 2-related factor 2/antioxidant responsive element (Nrf2/ARE) small molecule agonists: qHTS cell viability counter screen in human keratinocytes (AID 1919968; active means well fitted curve in the direction sought with a large enough effect in the repeat runs; an effect the other way counts as inactive or inconclusive; further: nearly all actives have a fitted effect of over 55% in size)
Method in brief: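 Cells of the KeratinoSens line were plated at 1,500 per well and left for 5 h before compound transfer from DMSO stocks. After a 23 h incubation (37 C, 5% CO2), CellTiter-Fluor was added. Signal was taken as fluorescence intensity 1 h later.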

[2] = target: Gonadotropin-releasing hormone receptor (Homo sapiens) (UniProt P30968); assay: Human gonadotropin-releasing hormone receptor (GnRHR) small molecule agonists, calcium flux assay in GnRHR-HEK293 cells (AID 1920063); further: nearly all actives have a fitted effect of over 35% in size
Sequence of Gonadotropin-releasing hormone receptor (Homo sapiens) (P30968 whole entry, looked up): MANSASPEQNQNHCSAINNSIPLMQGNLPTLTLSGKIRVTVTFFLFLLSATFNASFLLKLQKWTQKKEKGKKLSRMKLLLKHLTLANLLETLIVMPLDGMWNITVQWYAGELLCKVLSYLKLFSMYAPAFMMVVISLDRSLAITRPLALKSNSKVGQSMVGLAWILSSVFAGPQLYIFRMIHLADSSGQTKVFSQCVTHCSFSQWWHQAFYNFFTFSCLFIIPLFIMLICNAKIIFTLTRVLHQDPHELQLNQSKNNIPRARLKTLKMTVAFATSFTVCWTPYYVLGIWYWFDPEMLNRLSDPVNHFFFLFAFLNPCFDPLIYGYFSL
Method in brief: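 Compounds dissolved in DMSO are pin-transferred onto dye-loaded GnRHR-HEK293 cells, which were seeded 18 h before at 37 C/5% CO2. Calcium signal is read as fluorescence intensity at 1 s intervals for 3 min.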

[3] = G protein-coupled receptor (GPCR) small molecule agonists, calcium flux assay: HEK293 wild type cell line counter screen (AID 1920065)
Method in brief: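 Tox21 10K compounds, 15 concentrations each in triplicate, pin-transferred in DMSO onto dye-loaded cells; kinetic read at 480/540 nm for 3 min, 1 s intervals.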

[4] = p53 small molecule agonists, cell-based qHTS assay with rat liver microsomes (AID 1963578)
Method in brief: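 With rat liver microsomes and NADPH present (0.5 mg/mL final each), p53RE-bla cells are treated with compound for 16 h at 37 C. LiveBLAzer detection mixture is then applied for 2 h at room temperature in the dark.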

[5] = p53 small molecule agonists, cell-based qHTS assay with human liver microsomes: qHTS cell viability counter screen (AID 1963579); further: nearly all actives have a fitted effect of over 45% in size
Method in brief: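 In this multiplexed counter screen, the reporter plates were subsequently treated with CellTiter-Glo so that cell viability, reflected by luminescence, could be recorded for p53RE-bla cells dosed 16 h with compounds under microsomal activation (HLM and NADPH).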

[6] = p53 small molecule agonists, cell-based qHTS assay with rat liver microsomes: qHTS cell viability counter screen (AID 1963580); further: nearly all actives have a fitted effect of over 45% in size
Method in brief: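 Rat liver microsome (0.5 mg/mL final) and NADPH (0.5 mg/mL final) co-incubation with compounds for 16 h at 37 C on HCT-116 p53RE-bla cells; cytotoxicity taken from intracellular ATP luminescence.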

[7] = p53 small molecule agonists, cell-based qHTS assay: qHTS cell viability counter screen (AID 1963581); further: nearly all actives have a fitted effect of over 45% in size
Method in brief: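 ATP content measured by luminescence in HCT-116 p53RE-bla cells treated 16 h at 37 C, same wells as the reporter screen.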

[8] = p53 small molecule agonists, cell-based qHTS assay (AID 1963582; active means well fitted activation curve with a large enough effect in the signal ratio in the repeat runs, not every such curve was filed as active; the % refers to the signal ratio)
Method in brief: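 16 h compound exposure (37 C) of p53 response element–bla cells, preceded by 5 h recovery at 37 C/5% CO2; read-out via LiveBLAzer B/G FRET substrate, 2 h RT, fluorescence intensity.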

[9] = target: 5-hydroxytryptamine receptor 2A (Homo sapiens) (UniProt P28223); assay: 5-hydroxytryptamine receptor 2A (HTR2A) small molecule agonists, cell-based qHTS assay (AID 1963587); further: nearly all actives have a fitted effect of over 30% in size
Sequence of 5-hydroxytryptamine receptor 2A (Homo sapiens) (P28223 whole entry, looked up): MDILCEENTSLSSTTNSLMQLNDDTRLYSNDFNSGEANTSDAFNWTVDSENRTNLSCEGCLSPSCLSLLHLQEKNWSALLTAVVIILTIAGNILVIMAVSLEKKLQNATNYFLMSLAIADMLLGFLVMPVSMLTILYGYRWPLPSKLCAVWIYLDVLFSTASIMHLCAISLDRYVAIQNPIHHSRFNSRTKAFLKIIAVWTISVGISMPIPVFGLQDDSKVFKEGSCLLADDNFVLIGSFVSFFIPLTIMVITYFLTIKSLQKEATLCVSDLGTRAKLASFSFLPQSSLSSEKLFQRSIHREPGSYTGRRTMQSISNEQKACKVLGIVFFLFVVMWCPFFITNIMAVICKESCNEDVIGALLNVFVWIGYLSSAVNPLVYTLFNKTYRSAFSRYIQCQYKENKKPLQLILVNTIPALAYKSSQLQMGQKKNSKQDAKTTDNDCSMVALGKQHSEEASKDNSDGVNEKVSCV
Method in brief: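 Kinetic calcium-flux fluorescence (2 min, 1 sec intervals) after compound addition in agonist mode. HTR2A-CHO cells were cultured 18 h, then dye-loaded 1 h at 37 C.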

[10] = target: Muscarinic acetylcholine receptor M1 (Homo sapiens) (UniProt P11229); assay: Cholinergic receptor muscarinic 1 (CHRM1) small molecule antagonists, cell-based qHTS assay (AID 1963588); further: nearly all actives have a fitted effect of over 40% in size
Sequence of Muscarinic acetylcholine receptor M1 (Homo sapiens) (P11229 whole entry, looked up): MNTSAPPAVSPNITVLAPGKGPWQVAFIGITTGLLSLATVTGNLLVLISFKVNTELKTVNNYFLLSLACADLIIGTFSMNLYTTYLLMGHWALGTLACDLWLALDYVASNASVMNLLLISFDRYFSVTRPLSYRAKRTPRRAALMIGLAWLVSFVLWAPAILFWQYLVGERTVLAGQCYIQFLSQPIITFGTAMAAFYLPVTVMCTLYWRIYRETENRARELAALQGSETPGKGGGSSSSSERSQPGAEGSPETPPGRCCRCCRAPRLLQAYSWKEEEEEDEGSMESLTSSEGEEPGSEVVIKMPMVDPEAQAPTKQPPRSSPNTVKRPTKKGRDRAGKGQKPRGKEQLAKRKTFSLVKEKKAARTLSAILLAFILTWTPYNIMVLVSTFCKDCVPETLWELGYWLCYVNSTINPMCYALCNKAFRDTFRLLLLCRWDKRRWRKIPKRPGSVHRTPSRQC
Method in brief: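 Compounds were tested at 15 concentrations in three independent runs. Dye-loaded CHRM1-CHO cells were exposed 5 min at room temperature before stimulation by acetylcholine added at 50nM. Intracellular calcium was read kinetically on FDSS for 3 min.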

[11] = target: Muscarinic acetylcholine receptor M1 (Homo sapiens) (UniProt P11229); assay: Cholinergic receptor muscarinic 1 (CHRM1) small molecule agonists, cell-based qHTS assay (AID 1963589); further: nearly all actives have a fitted effect of over 35% in size
Method in brief: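 Homogeneous fluorescence calcium flux, agonist mode. Human M1-expressing CHO cells; compound dosed at 15 concentrations, three independent runs; signal sampled every 1 sec.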

[12] = target: Beta-2 adrenergic receptor (Homo sapiens) (UniProt P07550); assay: Adrenergic beta2 receptor (ADRB2) small molecule antagonists, cell-based qHTS assay (AID 1963592); further: series mostly up to about 92 µM; nearly all actives have a fitted effect of over 50% in size
Sequence of Beta-2 adrenergic receptor (Homo sapiens) (P07550 whole entry, looked up): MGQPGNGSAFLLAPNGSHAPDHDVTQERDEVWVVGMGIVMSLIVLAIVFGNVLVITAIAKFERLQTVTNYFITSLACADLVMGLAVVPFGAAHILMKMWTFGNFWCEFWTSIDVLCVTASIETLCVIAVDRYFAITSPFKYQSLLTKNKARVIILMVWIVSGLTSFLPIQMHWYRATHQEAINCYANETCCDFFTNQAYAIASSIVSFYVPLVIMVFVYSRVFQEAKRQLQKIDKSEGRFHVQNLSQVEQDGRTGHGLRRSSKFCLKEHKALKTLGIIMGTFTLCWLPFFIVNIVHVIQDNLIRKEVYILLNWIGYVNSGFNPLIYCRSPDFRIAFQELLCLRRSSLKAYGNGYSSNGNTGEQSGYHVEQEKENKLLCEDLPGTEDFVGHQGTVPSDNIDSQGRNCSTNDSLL
Method in brief: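 Assay format: CHO-ADRB2 cells, 18-20hr seeding at 37C/5% CO2, then compound plus 1nM isoproterenol agonist mix for 0.5hr RT. Homogeneous time-resolved fluorescence cAMP detection after 1hr, expressed as 665/615 nm ratio.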

[13] = target: D(2) dopamine receptor (Homo sapiens) (UniProt P14416); assay: Dopamine D2 receptor (DRD2) small molecule agonists, cell-based qHTS assay (AID 1963594); further: nearly all actives have a fitted effect of over 35% in size; further: potency means the concentration at half of the fitted maximal effect
Sequence of D(2) dopamine receptor (Homo sapiens) (P14416 whole entry, looked up): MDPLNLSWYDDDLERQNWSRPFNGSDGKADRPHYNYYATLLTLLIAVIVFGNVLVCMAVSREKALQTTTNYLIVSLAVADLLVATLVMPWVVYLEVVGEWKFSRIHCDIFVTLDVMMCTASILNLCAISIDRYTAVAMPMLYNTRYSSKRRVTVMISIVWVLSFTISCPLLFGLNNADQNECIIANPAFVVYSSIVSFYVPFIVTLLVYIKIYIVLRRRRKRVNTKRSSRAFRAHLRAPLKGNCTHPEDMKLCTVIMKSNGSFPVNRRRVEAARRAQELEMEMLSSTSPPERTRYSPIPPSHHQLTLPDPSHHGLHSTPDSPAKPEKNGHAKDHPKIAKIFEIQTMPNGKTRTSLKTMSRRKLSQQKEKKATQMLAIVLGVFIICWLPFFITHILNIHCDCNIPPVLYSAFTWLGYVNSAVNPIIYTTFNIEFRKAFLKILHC
Method in brief: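 cAMP accumulation in DRD2-HEK293 cells measured by HTRF after 1 h detection; compounds added 10 min before NKH477 (200nM […]) forskolin-analogue stimulation, 30 min at room temperature, with Ro20-1724 present at 0.1 mM final.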

[14] = target: D(2) dopamine receptor (Homo sapiens) (UniProt P14416); assay: Dopamine D2 receptor (DRD2) small molecule antagonists, cell-based qHTS assay (AID 1963595; active means well fitted inhibition curve with a large enough effect in the signal ratio in the repeat runs, with a control signal flat; the % refers to the signal ratio)
Method in brief: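 Human DRD2 antagonist qHTS measuring cAMP by HTRF. The cells are exposed to compound for 10 min, then to NKH477 (200 nM) and quinpirole (12 nM) for 30 min at RT, with Ro20-1724 (0.1 mM) present throughout.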

[15] = p53 small molecule agonists, cell-based qHTS assay with human liver microsomes (AID 1963577);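 further: p53 response element beta-lactamase reporter cells with liver microsomes plus NADPH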
Method in brief: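 16 h, 37 C exposure of p53RE-bla cells to compounds with human liver microsomes and NADPH (0.5 mg/mL final each); detection via LiveBLAzer mixture, 2 h dark at room temperature.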

[16] = cAMP Responsive Elements (CRE) small molecule agonists, cell-based qHTS assay (AID 1963590)
Method in brief: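 HEK 293T cells stably bearing CRE-bla were plated at 2,000 cells per well and rested 18 h. Compounds, positive controls or DMSO were added for 3 h at 37 C. LiveBLAzer B/G substrate was then loaded for 2 h at room temperature.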

[17] = cAMP Responsive Elements (CRE) small molecule antagonists, cell-based qHTS assay (AID 1963591; active means well fitted inhibition curve with a large enough effect in the signal ratio in the repeat runs, not every such curve was filed as active; the % refers to the signal ratio)
Method in brief: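 First, CRE-bla HEK293T cells settled 18 h at 37 C. Next, compound and 0.25 uM final NKH477 were applied for 3 h. Last, LiveBLAzer B/G substrate was loaded for 2 h at room temperature.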

[18] = target: 5-hydroxytryptamine receptor 2A (Homo sapiens) (UniProt P28223); assay: 5-hydroxytryptamine receptor 2A (HTR2A) small molecule antagonists, cell-based qHTS assay (AID 1963586); further: nearly all actives have a fitted effect of over 45% in size
Method in brief: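 CHO cells stably expressing human HTR2A were plated for 18 h at 37 C, then loaded with calcium dye for 1 h. Compounds were preincubated 5 min at room temperature before DOI (4 nM solution) was added. Kinetic fluorescence was read for 3 min.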

[19] = target: Beta-2 adrenergic receptor (Homo sapiens) (UniProt P07550); assay: Adrenergic beta2 receptor (ADRB2) small molecule agonists, cell-based qHTS assay (AID 1963593);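 further: CHO cells stably overexpressing human ADRB2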
Method in brief: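 CHO cells stably over-expressing ADRB2 were plated overnight at 37C, then dosed with compounds plus a stimulation mix containing 100uM IBMX and 25uM Ro-20-1724 for 0.5hr at room temperature. cAMP was measured by HTRF competition, 1hr.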

[20] = target: KiSS-1 receptor (Homo sapiens) (UniProt Q969F8); assay: Human kisspeptin (KISS1R) small molecule agonists, calcium flux assay in KISS1R-HEK293 cells (AID 1920064; active means well fitted curve in the direction sought with a large enough effect in the repeat runs; an effect the other way counts as inactive or inconclusive)
Sequence of KiSS-1 receptor (Homo sapiens) (Q969F8 whole entry, looked up): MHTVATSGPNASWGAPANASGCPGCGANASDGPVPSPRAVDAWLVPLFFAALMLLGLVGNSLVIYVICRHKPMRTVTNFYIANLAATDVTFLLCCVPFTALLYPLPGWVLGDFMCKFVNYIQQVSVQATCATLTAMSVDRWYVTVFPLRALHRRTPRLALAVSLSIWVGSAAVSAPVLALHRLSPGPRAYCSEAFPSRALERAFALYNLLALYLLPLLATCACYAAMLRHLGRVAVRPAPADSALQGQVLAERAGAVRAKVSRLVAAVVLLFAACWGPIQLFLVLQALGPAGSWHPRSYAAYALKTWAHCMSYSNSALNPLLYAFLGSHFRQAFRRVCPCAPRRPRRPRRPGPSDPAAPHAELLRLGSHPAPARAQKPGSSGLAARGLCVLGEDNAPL
Method in brief: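 Cell line: HEK293, stable human KISS1R. Dye loading 1 h at 37 C after 18 h culture. Read: kinetic fluorescence, 480/540 nm, 3 min at 1 s intervals.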
On the % scale 0 is the no-effect control and ±100 the full control effect.

O=C(O)c1ccc(-n2nc(-c3ccccc3O)nc2-c2ccccc2O)cc1
active: Potency [13] 11.2 µM
inactive: Potency [1] | Potency [2] | Potency [3] | Potency [4] | Potency [5] | Potency [6] | Potency [7] | Potency [8] | Potency [9] | Potency [10] | Potency [11] | Potency [12] | Potency [14]

C[Si](Cl)(c1ccccc1)c1ccccc1
inactive: Potency [1] | Potency [2] | Potency [3] | Potency [15] | Potency [4] | Potency [5] | Potency [6] | Potency [7] | Potency [8] | Potency [10] | Potency [11] | Potency [16] | Potency [17] | Potency [12] | Potency [13] | Potency [14]

CC[C@H](C)COC(=O)/C=C/c1ccc(N=Cc2ccc(OC)cc2)cc1
inactive: Potency [1] | Potency [2] | Potency [3] | Potency [15] | Potency [4] | Potency [7] | Potency [18] | Potency [10] | Potency [17] | Potency [19]

CCC(C)[O-].CCC(C)[O-].CCOC(=O)/C=C(/C)[O-].[Al+3]
inactive: Potency [1] | Potency [2] | Potency [5] | Potency [6] | Potency [7] | Potency [18] | Potency [9] | Potency [10] | Potency [11] | Potency [16] | Potency [12] | Potency [13] | Potency [14]

CCCCCCCCCCCC(=O)OCC(O)CO (centres undefined)
inactive: Potency [1] | Potency [2] | Potency [20] | Potency [6] | Potency [7] | Potency [18] | Potency [10] | Potency [11] | Potency [17] | Potency [12] | Potency [19] | Potency [13] | Potency [14]

CCCC/C=C/C=C\C=O
inactive: Potency [1] | Potency [2] | Potency [3] | Potency [15] | Potency [4] | Potency [5] | Potency [6] | Potency [7] | Potency [8] | Potency [18] | Potency [9] | Potency [10] | Potency [16] | Potency [12] | Potency [13] | Potency [14]

N[C@@H](CCC(=O)N[C@@H](CS)C(=O)NCC(=O)O)C(=O)O
inactive: activity change, negative = cytotoxicity [1] 3.9% [at 19 µM] | activity change [2] 2.39% [at 11.8 µM, stronger effect = higher value] | activation [3] -1.3% [at 11.8 µM] | activity change, negative = cytotoxicity [5] -1.1% [at 13.5 µM] | activity change, negative = cytotoxicity [6] 0.778% [at 13.5 µM] | activity change, negative = cytotoxicity [7] 13.7% [at 13.5 µM] | activity, negative = inhibition [18] -1.78% [at 12.7 µM] | activation [9] 2.78% [at 15.9 µM] | activity, negative = inhibition [10] 11.9% [at 12.6 µM] | activation [11] -0.288% [at 15.8 µM] | activity change, negative = inhibition [12] -5.33% [at 19 µM] | activation [19] 20.3% [at 19 µM] | activation [13] -7.59% [at 19 µM]

CCCC(=O)OCCC(C)CCC=C(C)C (centres undefined)
inactive: Potency [1] | Potency [2] | Potency [3] | Potency [5] | Potency [6] | Potency [7] | Potency [18] | Potency [9] | Potency [10] | Potency [11] | Potency [16] | Potency [17] | Potency [19] | Potency [14]

Nc1ccn([C@H]2CS[C@@H](CO)O2)c(=O)n1
inactive: Potency [1] | Potency [2] | Potency [3] | Potency [15] | Potency [4] | Potency [5] | Potency [6] | Potency [7] | Potency [8] | Potency [16] | Potency [17] | Potency [12] | Potency [19] | Potency [13] | Potency [14]
